Measurements taken from PubChem BioAssay (EPA / NIEHS).
Activity calls are given as the source filed them. Rule for the calls: active = hit-call score of the fitted dose curve at least 0.9, where 1 is the maximum; inactive = score below 0.9.

Tests used:
[1] = read-out: Matrix Metallopeptidase 9 (MMP9), MMP9 (gene 4318); assay: BSK_KF3CT_MMP9: BioMAP Diversity Plus: KF3CT Assay for Matrix Metallopeptidase 9 (MMP9) Biomarker Activity (AID 2283074); conditions: primary human keratinocytes with fibroblasts; actives raise or lower the signal;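 for AC50: MMP9 protein level quantified by ELISA in the co-culture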
In short: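 Keratinocyte plus foreskin fibroblast human primary skin co-culture was dosed with chemical and MMP-9 was quantified by ELISA 24 h later. Bidirectional curve fitting used DMSO as negative control and activity baseline.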

[2] = read-out: urokinase plasminogen activator (uPA), PLAU (gene 5328); assay: BSK_KF3CT_uPA: BioMAP Diversity Plus: KF3CT Assay for urokinase plasminogen activator (uPA) Biomarker Activity (AID 2283075); conditions: primary human keratinocytes with fibroblasts; actives raise or lower the signal
In short: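 Human keratinocyte plus foreskin fibroblast primary co-culture exposed to chemical for 24 h. uPA levels were quantified by ELISA, and activity was fitted bidirectionally against a DMSO negative-control baseline.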

[3] = read-out: CD40, CD40 (gene 958); assay: BSK_LPS_CD40: BioMAP Diversity Plus: LPS Assay for CD40 Biomarker Activity (AID 2283076); conditions: primary human HUVEC with PBMC; actives raise or lower the signal
In short: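 Using a multiplexed primary human co-culture (umbilical vein endothelium plus PBMC), CD40 was read by ELISA 24 h after dosing, with cytotoxicity tracked by sulforhodamine B staining of parallel cultures and activity fitted bidirectionally versus DMSO.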

[4] = read-out: E-selectin (Homo sapiens) (UniProt P16581); assay: BSK_LPS_Eselectin: BioMAP Diversity Plus: LPS Assay for Eselectin Biomarker Activity (AID 2283077); conditions: primary human HUVEC with PBMC; actives raise or lower the signal
In short: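 Dose chemical onto LPS-driven HUVEC/PBMC co-culture; after 24 h, run ELISA for E-selectin; fit up- and down-going responses relative to DMSO control.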

[5] = read-out: Interleukin-8 (IL8), CXCL8 (gene 3576); assay: BSK_LPS_IL8: BioMAP Diversity Plus: LPS Assay for Interleukin-8 (IL8) Biomarker Activity (AID 2283078); conditions: primary human HUVEC with PBMC; actives raise or lower the signal
In short: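 In this LPS system, chemical-treated human umbilical vein endothelium/PBMC co-cultures were harvested at 24 h for IL-8 ELISA.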

[6] = BSK_LPS_SRB: Viability Assessment in the BioMAP Diversity Plus: LPS Assay (AID 2283079); conditions: primary human HUVEC with PBMC;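 note: total protein by sulforhodamine B absorbance as a cytotoxicity measure; measured one day after compound addition; fitted in both directions against DMSO so loss or gain of signal counts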
In short: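 Cytotoxicity endpoint in human endothelial–PBMC co-culture: 24 h exposure, then SRB (0.1%) staining, 560 nm read.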

[7] = read-out: Interleukin-1 alpha (IL1a), IL1A (gene 3552); assay: BSK_LPS_IL1a: BioMAP Diversity Plus: LPS Assay for Interleukin-1 alpha (IL1a) Biomarker Activity (AID 2283080); conditions: primary human HUVEC with PBMC; actives raise or lower the signal
In short: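 Primary human HUVEC and PBMC co-culture stimulated with LPS is dosed and harvested at 24 h. Both increases and decreases in ELISA-measured IL-1a are scored relative to DMSO.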

[8] = read-out: Monocyte Chemoattractant Protein-1 (MCP1), CCL2 (gene 6347); assay: BSK_LPS_MCP1: BioMAP Diversity Plus: LPS Assay for Monocyte Chemoattractant Protein-1 (MCP1) Biomarker Activity (AID 2283081); conditions: primary human HUVEC with PBMC; actives raise or lower the signal
In short: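 Values derive from bidirectional fitting against DMSO of ELISA-measured MCP-1 in a human primary endothelial and mononuclear cell co-culture, 24 h after chemical addition under LPS activation.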

[9] = BSK_LPS_PGE2: BioMAP Diversity Plus: LPS Assay for Prostaglandin E2 (PGE2) Biomarker Activity (AID 2283082); conditions: primary human HUVEC with PBMC; actives raise or lower the signal
In short: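 Endpoint derived from bidirectional curve fitting versus DMSO of ELISA-measured PGE2 in LPS-stimulated human primary vascular co-culture (HUVEC with PBMC) harvested at 24 h.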

[10] = read-out: Macrophage colony-stimulating factor (MCSF), CSF1 (gene 1435); assay: BSK_LPS_MCSF: BioMAP Diversity Plus: LPS Assay for Macrophage colony-stimulating factor (MCSF) Biomarker Activity (AID 2283083); conditions: primary human HUVEC with PBMC; actives raise or lower the signal
In short: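 Bidirectional fit versus DMSO of ELISA-measured M-CSF in co-cultured human umbilical vein endothelial cells and PBMC, sampled 24 h after dosing.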

[11] = read-out: Tissue Factor, F3 (gene 2152); assay: BSK_LPS_TissueFactor: BioMAP Diversity Plus: LPS Assay for Tissue Factor Biomarker Activity (AID 2283084); conditions: primary human HUVEC with PBMC; actives raise or lower the signal
In short: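 Read-out: CD142 ELISA, 24 h. System: LPS-driven human endothelial/PBMC co-culture. Analysis: up- or down-signal fitted against DMSO.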

[12] = read-out: Tumor necrosis factor (Homo sapiens) (UniProt P01375); assay: BSK_LPS_TNFa: BioMAP Diversity Plus: LPS Assay for Tumour Necrosis Factor alpha (TNFa) Biomarker Activity (AID 2283085); conditions: primary human HUVEC with PBMC; actives raise or lower the signal
In short: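 Primary human vascular co-culture of HUVEC and PBMC; TNFa ELISA 24 h after treatment, analysed as increase or decrease relative to DMSO control.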

[13] = read-out: Vascular cell adhesion molecule 1 (VCAM1), VCAM1 (gene 7412); assay: BSK_LPS_VCAM1: BioMAP Diversity Plus: LPS Assay for Vascular cell adhesion molecule 1 (VCAM1) Biomarker Activity (AID 2283086); conditions: primary human HUVEC with PBMC; actives raise or lower the signal
In short: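 Primary human vascular co-culture (umbilical vein endothelium plus PBMC) stimulated with LPS received chemical; 24 h later VCAM-1 was read by ELISA. Overt cytotoxicity was assessed by sulforhodamine B staining of parallel cultures at the same time point.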

[14] = read-out: CD38, CD38 (gene 952); assay: BSK_SAg_CD38: BioMAP Diversity Plus: SAg Assay for CD38 Biomarker Activity (AID 2283087); conditions: primary human HUVEC with PBMC; actives raise or lower the signal
In short: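 Fluorescence ELISA of cell-surface CD38 served as the read-out, with either increase or decrease fitted against DMSO controls. Cells were a human umbilical vein endothelium plus PBMC co-culture under SEB/TSST-1 stimulation, measured 24 h after dosing.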

[15] = read-out: CD40, CD40 (gene 958); assay: BSK_SAg_CD40: BioMAP Diversity Plus: SAg Assay for CD40 Biomarker Activity (AID 2283088); conditions: primary human HUVEC with PBMC; actives raise or lower the signal
In short: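 Endpoint derived by fitting increases or decreases versus DMSO controls. CD40 is detected by fluorescence ELISA in a human vascular co-culture of endothelium and PBMC at 24 h.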

[16] = read-out: CD69, CD69 (gene 969); assay: BSK_SAg_CD69: BioMAP Diversity Plus: SAg Assay for CD69 Biomarker Activity (AID 2283089); conditions: primary human HUVEC with PBMC; actives raise or lower the signal
In short: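 ELISA, fluorescence read-out: CD69 on human umbilical vein endothelial cell + PBMC co-culture, 24 h post-dosing. Gain or loss of signal fitted bidirectionally against DMSO baseline.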

[17] = read-out: Monocyte Chemoattractant Protein-1 (MCP1), CCL2 (gene 6347); assay: BSK_SAg_MCP1: BioMAP Diversity Plus: SAg Assay for Monocyte Chemoattractant Protein-1 (MCP1) Biomarker Activity (AID 2283090); conditions: primary human HUVEC with PBMC; actives raise or lower the signal
In short: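 MCP-1 levels in the endothelial–PBMC SAg co-culture were quantified by ELISA at 24 h post-dosing; both increases and decreases versus DMSO scored. Cytotoxicity monitored by SRB total protein in parallel cultures.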

[18] = read-out: E-selectin (Homo sapiens) (UniProt P16581); assay: BSK_SAg_Eselectin: BioMAP Diversity Plus: SAg Assay for Eselectin Biomarker Activity (AID 2283091); conditions: primary human HUVEC with PBMC; actives raise or lower the signal
In short: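 Endpoint values derive from bidirectional fitting relative to DMSO, using ELISA-measured E-selectin in a human vascular co-culture (umbilical vein endothelium plus PBMC) sampled 24 h after dosing.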

[19] = read-out: Monokine induced gamma interferon (MIG), CXCL9 (gene 4283); assay: BSK_SAg_MIG: BioMAP Diversity Plus: SAg Assay for Monokine induced gamma interferon (MIG) Biomarker Activity (AID 2283092); conditions: primary human HUVEC with PBMC; actives raise or lower the signal
In short: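 ELISA readout of MIG/CXCL9; primary human umbilical vein endothelial cells co-cultured with peripheral blood mononuclear cells; 24 h post-dose; gain/loss fit vs DMSO baseline.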

Measured: AC50

Tumor necrosis factor (Homo sapiens), sequence (P01375 whole entry, looked up): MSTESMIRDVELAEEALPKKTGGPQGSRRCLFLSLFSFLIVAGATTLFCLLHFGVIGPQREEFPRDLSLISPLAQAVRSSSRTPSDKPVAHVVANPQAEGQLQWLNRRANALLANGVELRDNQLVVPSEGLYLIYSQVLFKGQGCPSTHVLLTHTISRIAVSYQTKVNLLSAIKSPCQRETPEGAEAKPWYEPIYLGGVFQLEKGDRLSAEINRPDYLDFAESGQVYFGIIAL
E-selectin (Homo sapiens), sequence (P16581 whole entry, looked up): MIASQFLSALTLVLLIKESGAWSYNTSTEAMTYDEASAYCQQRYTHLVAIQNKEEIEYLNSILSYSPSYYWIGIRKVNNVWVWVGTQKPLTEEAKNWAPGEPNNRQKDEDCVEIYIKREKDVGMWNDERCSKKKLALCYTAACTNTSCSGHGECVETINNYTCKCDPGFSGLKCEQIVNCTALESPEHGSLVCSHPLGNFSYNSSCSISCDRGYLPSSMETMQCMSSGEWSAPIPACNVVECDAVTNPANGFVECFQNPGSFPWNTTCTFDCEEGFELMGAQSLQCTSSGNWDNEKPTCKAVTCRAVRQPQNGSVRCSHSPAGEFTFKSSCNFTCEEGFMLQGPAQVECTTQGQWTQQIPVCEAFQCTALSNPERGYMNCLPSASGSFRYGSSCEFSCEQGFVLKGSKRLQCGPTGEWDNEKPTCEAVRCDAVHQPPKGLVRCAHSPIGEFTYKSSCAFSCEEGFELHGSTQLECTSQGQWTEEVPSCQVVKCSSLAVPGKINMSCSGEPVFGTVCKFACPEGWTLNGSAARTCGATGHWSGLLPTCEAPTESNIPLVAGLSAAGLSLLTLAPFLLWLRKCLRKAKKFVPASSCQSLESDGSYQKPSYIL

O=C(O)c1ccc2c(c1)nc(C(=O)NC1CCN(C3CC3)CC1)n2Cc1cc(-c2ccc(Cl)s2)on1
inactive: all assays above

CCCCCCCCCCCCCCCCOS(=O)(=O)O
active: [1] 18.5 µM | [2] 15.6 µM | [14] 5.57 µM
inactive: all other assays above

CCCCCCOC(=O)CC(CC(=O)OCCCCCC)(OC(=O)CCC)C(=O)OCCCCCC
not listed: [14]
inactive: all other assays above

OCCNCCO
not listed: [14]
inactive: all other assays above

OC[C@H]1O[C@@](CO)(O[C@H]2O[C@H](CO)[C@@H](O)[C@H](O)[C@H]2O)[C@@H](O)[C@@H]1O
not listed: [14]
inactive: all other assays above

Cc1ncc([C@@H](CCCCCCc2ccc3c(n2)NCCC3)CC(=O)O)cn1
not listed: [14]
inactive: all other assays above

O=S1(=O)CCCO1
not listed: [14]
inactive: all other assays above
